FUS suppressor – suppressors of FUS proteinopathy in yeast. S. cerevisiae FUS-expressing, growth rescue, OD600, 24 h. Potency, µM (titrated, usually from 76.6 µM), usual class: activators. 390,000 tested, 0.24% active. AID 1347120; note: nearly all actives have a fitted effect of over 55% in size
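Read-out: OD at 600 nm after 24hr at 30C, reporting rescue of FUS-induced yeast toxicity. Cells at OD 0.005 in galactose (2%) minimal medium; compounds tested in a dilution series; CP55940 titration from 92uM final as control.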
Abeta yeast res – A-beta toxicity reversal in yeast; yeast expressing A-beta42, growth rescue, OD600, 48 h; response scale: 0% DMSO, 100% iron-clioquinol control; 410,000 tested, 0.063% active; Potency, µM (highest dose often 46.1 µM), most hits filed as activators; note: nearly all actives have a fitted effect of over 55% in size
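Growth rescue measured by 600 nm absorbance after 48 h yeast culture at 30 C with compound. Values normalized between DMSO and an equimolar ferric chloride plus clioquinol control.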
Mito fusion yeast – inhibitors of mitochondrial division or activators of mitochondrial fusion. 320,000 tested, 0.23% active. S. cerevisiae fusion-defective mutant growth rescue, CellTiterGlo 48 h. Potency, µM (top dose mostly 46.1 µM), actives largely listed as activators; note: nearly all actives have a fitted effect of over 45% in size
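Temperature-sensitive fusion-defective S. cerevisiae (e.g. fzo1-1, mgm1-5) were grown with compound in YPEG medium (3% ethanol, 3% glycerol) for 48 hours at 37C. Growth rescue was measured as viability by CellTiterGlo luminescence after 10 minutes at ambient.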
aSyn rescue – inhibitors of alpha-synuclein toxicity in yeast. Yeast expressing alpha-synuclein, growth rescue, BacTiter-Glo, 24 h. Potency, µM (titrated, usually from 46.1 µM), most hits filed as activators. 370,000 tested, 0.14% active; note: nearly all actives have a fitted effect of over 65% in size
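Rescue of yeast growth: cells expressing toxic alpha-synuclein, induced in galactose at OD600 0.02, incubated with compound 24 h at 30 C. ATP luminescence quantified growth; inhibitors of toxicity appear as activators.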
TDP43 rescue – inhibitors of TDP-43 toxicity in yeast. Potency, µM (titrated, usually from 46.1 µM), hits mostly activators. 410,000 tested, 1.8% active. TDP-43 expressing yeast growth rescue, BacTiter-Glo, 24 h; note: nearly all actives have a fitted effect of over 50% in size
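In this qHTS, compounds that restore growth of yeast expressing TDP-43 appear as activators. Cells (OD600=0.02, galactose medium, raffinose-pregrown) are incubated with compound 24 hr at 30 deg C and growth is quantified by BacTiter-Glo.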
Hits are given with their value; - = inactive; ? = inconclusive; . = not tested or not shown; ! = repeats disagree; [ ] = dose if it differs, or a comment. A selection: hits, their analogues and other compounds. The true share with any hit is near 2.2%. Calls come from the whole dose curve; as a rule, active = well fitted curve in the direction sought with a large enough effect; inconclusive = small, poorly fitted or top-dose-only effect, or another doubt; inactive = no such curve, though single readings can be large; an effect the other way counts as inactive or inconclusive.

SMILES	FUS suppressor	Abeta yeast res	Mito fusion yeast	aSyn rescue	TDP43 rescue
CC[n+]1c(/C=C/C=C/N(C(C)=O)c2ccccc2)sc2ccccc21	17.8µM	-	-	-	-
COC(=O)c1ccc2nc(-c3ccc(OC)c(OC)c3)c(Cc3cccc(F)c3)n2c1	-	-	.	-	35.5µM
COc1cc(C(=O)NNc2nc3cc4c(cc3s2)OCO4)cc(OC)c1OC	-	-	-	-	-
CCN(CC)CCNC(=O)c1ccc(-c2nc(CN3CCc4ccccc43)c(C)o2)cc1	-	-	.	-	-
COc1cc2c(cc1OC)C1O[C@](CCCCN3C(=O)c4ccccc4C3=O)(C2)OC2=C1C(=O)CCC2	.	.	-[9.22 µM]	.	.
CCOc1c(Br)cc(C(N)=O)cc1OCc1ccccc1	-	-	11.2µM	-	-
CCOC(=O)C1=C(CN2CCN(c3ccccc3)CC2)NC(=O)NC1c1ccc(C)cc1 (stereo not drawn)	-	-	.	.	-
Cc1ccc(Cl)cc1N1CCN(S(=O)(=O)c2c(C)noc2C)CC1	-	-	17.8µM	-	-
Cc1ccc(C)c2c1[nH]c1ccccc12	-	-	-	-	14µM
C=CCN1[C@H](Cc2ccccc2)COc2cc(F)ccc2S1(=O)=O	-	.	.	.	.
CCCOc1ccc(C(=O)NNC(=S)NC(C)=O)cc1	-	?	-	4µM	11µM
COc1ccc(/C=C2\NC(=S)N(CC3CCCO3)C2=O)c(OC)c1C (stereo not drawn)	-	-	-	-	13µM
COc1ccc(-c2nc(CCNC(=O)c3cc(OC)c(OC)c(OC)c3)cs2)cc1	-	-	.	.	?
O=C(O)CSc1ncnc2c1oc1ccccc12	-	-	-	-	-
COCOCCn1cc(CN2CCS(=O)(=O)N(Cc3ccc(-c4ccc(Cl)c(Cl)c4)cc3)C(C(C)C)C2=O)nn1 (stereo not drawn)	?	-	.	?	35µM
COc1cccc(Cc2nc3ccccc3nc2SCC(=O)N2CCCCC2C)c1 (stereo not drawn)	?	-	.	.	35µM
Brc1ccc(CSc2nnc(-c3ccccn3)n2Cc2ccco2)cc1	-	-	?	-	-
COc1ccc(/C=N/Nc2cc(C)nc(-n3nc(C)cc3C)n2)cc1	-	-	-	?	20µM
O=C(N/N=C/c1ccc(O)cc1)NC12CC3CC(CC(C3)C1)C2	-	-	-	-	11µM
CCc1ccc(-c2cc(C)no2)cc1S(=O)(=O)NCCc1ccccc1	-	-	-	-	12.6µM
NS(=O)(=O)c1ccc(CCNc2nc3c(-c4cccc(F)c4)nnn3c3ccc(Cl)cc23)cc1	-	-	.	.	-
CCOC(=O)COc1ccc([N+](=O)[O-])cc1-c1ccnc2cc(-c3ccc(Cl)cc3)nn12	-	-	.	.	-
Cc1ccccc1OCCC(=O)Nc1ccc(F)c(Cl)c1	-	-	-	-	14µM
COc1ccccc1-c1oc2ccccc2c1C#CC(C)(C)O	-	-	?	-	16µM
CC(C)(C)C(=O)Nc1nnc(SCc2cccc(F)c2)s1	-	?	-	-	?
SMILES	FUS suppressor	Abeta yeast res	Mito fusion yeast	aSyn rescue	TDP43 rescue
CN(C(=O)c1ccc2c(c1)C(=O)N(CCC1=CCCCC1)C2=O)C1CCCCC1	-	-	-	-	22µM
CC(=O)C1=C(C)NC(SCC(=O)c2cc(Cl)ccc2Cl)=C(C#N)C1c1ccco1 (stereo not drawn)	25µM	-	-	-	-
Cc1ccc(Cl)cc1Nc1nc(-c2cccnc2)cs1	-	-	-	-	13µM
N/C(=N\OC(=O)c1ccc2c(c1)OCO2)c1ccc(Cl)cc1	-	-	-	-	3.16µM
COc1ccccc1N1CCN(C(CNC(=O)C(=O)NCCc2ccccc2)c2cccnc2)CC1 (stereo not drawn)	-	-	.	.	-
CS/C(N)=N/C(=S)Nc1cccc(Cl)c1	-	12.6µM	-	-	?
COc1ccc(OC)c(C(Cc2ccnc3ccccc23)Cc2ccnc3ccccc23)c1	.	.	.	-	.
Cc1ccc(S(=O)(=O)N(C)CCCN(C)c2nc(-c3cccs3)nc3ccccc23)cc1	.	.	.	-	.
COC(=O)c1cc(-c2cc3ccccc3s2)c(=O)n2c1CCC2	-	.	.	.	.
Cc1cc(C)c2c(=O)cc(C(=O)Nc3ccc(S(=O)(=O)Nc4onc(C)c4C)cc3)oc2c1	?	-	.	.	-
Clc1cccc(-c2cc3nc4c(c(NCc5ccco5)n3n2)CCCC4)c1	-	-	-	-	?
C/C=C/C=C/C(=O)OC(C)C(=O)Nc1cc([N+](=O)[O-])ccc1OC (stereo not drawn)	-	-	-	-	12.6µM
COc1ccc(C(=O)OCN2C(=O)c3ccccc3C2=O)cc1	-	-	-	?	10µM
Cc1ccc(C2(C)NC(=O)N(CC(=O)N3c4ccccc4NC(=O)CC3C)C2=O)cc1 (stereo not drawn)	-	-	-	3.5µM	-
Cc1cc(C)nc(Sc2ccc([N+](=O)[O-])cc2[N+](=O)[O-])n1	.	-	-	-	-

Assay outcomes from PubChem.
